# Experimental data as given in the supplement of paper PMC3334620.
# Whole data set: some 33,000 sequences, median “E-score (-0.5 to 0.5)” near -0.043, cut for the highest 2% near 0.37. For the sample, the highest values were picked, then their nearest neighbours and some sequences at random.
# Target: T1, Upc2 (UniProt Q12151)
# T1 sequence: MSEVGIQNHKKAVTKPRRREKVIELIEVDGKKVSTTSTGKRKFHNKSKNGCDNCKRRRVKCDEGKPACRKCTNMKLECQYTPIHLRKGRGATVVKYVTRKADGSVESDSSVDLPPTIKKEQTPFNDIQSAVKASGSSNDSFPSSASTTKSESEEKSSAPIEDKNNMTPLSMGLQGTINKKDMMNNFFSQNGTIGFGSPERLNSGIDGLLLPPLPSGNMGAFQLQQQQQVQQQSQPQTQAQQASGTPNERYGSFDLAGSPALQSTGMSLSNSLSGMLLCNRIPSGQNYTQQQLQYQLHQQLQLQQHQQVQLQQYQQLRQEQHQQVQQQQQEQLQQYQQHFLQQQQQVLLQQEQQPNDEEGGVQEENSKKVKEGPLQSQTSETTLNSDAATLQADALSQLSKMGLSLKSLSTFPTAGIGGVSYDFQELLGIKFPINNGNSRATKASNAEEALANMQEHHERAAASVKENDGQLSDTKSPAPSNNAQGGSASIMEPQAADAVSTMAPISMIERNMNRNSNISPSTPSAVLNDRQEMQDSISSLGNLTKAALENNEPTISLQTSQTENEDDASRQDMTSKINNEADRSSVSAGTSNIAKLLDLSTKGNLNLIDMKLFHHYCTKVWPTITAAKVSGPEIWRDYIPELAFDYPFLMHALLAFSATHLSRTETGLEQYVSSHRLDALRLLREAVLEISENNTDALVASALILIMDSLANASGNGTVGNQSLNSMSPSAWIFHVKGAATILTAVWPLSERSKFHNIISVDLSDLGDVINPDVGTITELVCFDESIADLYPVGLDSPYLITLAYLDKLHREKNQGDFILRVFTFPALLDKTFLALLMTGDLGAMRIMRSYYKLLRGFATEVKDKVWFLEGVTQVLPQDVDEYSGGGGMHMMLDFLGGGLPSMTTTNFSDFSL
# Experiment: PBM E-score (8-mer binding enrichment) (E-score (-0.5 to 0.5)); higher = stronger / more preferred TF binding
# Conditions: protein concentration: 200 nM; construct: GST-full length
# In short: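 Full-length yeast transcription factors or their DNA-binding domains, GST-tagged and expressed with PURExpress, were applied at about 100-200 nM to universal all-10-mer Agilent arrays. These arrays had been made double-stranded by primer extension on fresh or once-stripped slides. Detection used fluorescent anti-GST, normalisation used masliner, and E-scores for ungapped eight-base words pooled with reverse complements came from the Universal PBM Analysis Suite.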
row,Sequence,PBM E-score
1,CTCCTTAC,0.112
2,AAAGGGCC,-0.285
3,AAACGGCG,0.401
4,ATTGAACA,-0.0652
5,ACCGTAAA,0.368
6,AGTATACT,0.242
7,AAAGAATA,0.091
8,GGTAAAAC,0.0926
9,TCGACGAA,-0.018
10,TGCATGAA,0.0372
11,CTGTTTAC,0.142
12,GACTTAAC,0.00959
13,AGTTACGC,0.0981
14,ATACGAGA,0.482
15,AACGAAAC,0.37
16,ACTGTTCG,0.16
17,ACGTATAT,0.404
18,CATCGTTA,0.324
19,CCCCTATA,0.0494
20,AATTCGTG,-0.0513
21,GCGACGGA,0.0438
22,GCATCGAA,0.00261
23,AGAAACGA,0.4
24,TACAGGAA,0.0741
25,GCCGTAGC,0.0955

row,Sequence,PBM E-score
1,CCACTTCG,0.0558
2,AGCGACAT,0.177
3,AGTGTACA,-0.0815
4,ATCGTGAG,-0.165
5,CCACGACA,-0.131
6,ATTTCAGG,-0.0274
7,CCGAGTCC,-0.0483
8,AGCGATAT,0.206
9,CATGCTAA,-0.2
10,AAGATGGG,-0.219
11,TGTCGTAA,0.433
12,ACCTGGGA,-0.245
13,AGAACGAT,0.342
14,ACTTCGTC,0.0529
15,ACCGATGA,0.0812
16,CACGAAGG,0.00451
17,ACGAGGTA,0.382
18,ACGACAGC,0.336
19,AAGTCGTC,0.121
20,GGGCTGTA,-0.0846
21,ATGAGTGA,-0.101
22,AATCTGAA,-0.00542
23,ACGCAGTG,0.0743
24,ATGTCATG,-0.0317
25,GCTCGTCA,0.0569

row,Sequence,PBM E-score
1,GCTCCTAC,0.0461
2,CCTATGCC,-0.13
3,CTTAACCA,-0.0796
4,CACAGTGA,-0.0917
5,CACATACG,0.401
6,ACGATCGC,0.352
7,GCCTATCA,-0.187
8,AACATACC,0.16
9,GGCTCGTA,0.472
10,ATAGGCGG,-0.0532
11,CACGAGAC,0.0139
12,ACGAGAGC,0.375
13,AACGAATA,0.381
14,CAGTTGTC,-0.147
15,CCGTAAAA,0.374
16,ATTTTGCA,-0.0911
17,GTCCGAGA,0.205
18,AGTACGTG,0.0272
19,CCGTCGCG,0.132
20,CCGAAACG,0.346
21,CACGACGG,0.129
22,ACGCACGT,0.144
23,TAAAGCCA,0.0825
24,AGGTTAGC,-0.3
25,GCGTTTAC,0.372

row,Sequence,PBM E-score
1,AGTACAAG,-0.052
2,CCGTAGAA,0.118
3,ACTTTACG,0.409
4,TTGACCAA,-0.179
5,CAGATTCC,-0.195
6,CCGAGTGC,-0.0549
7,CCTCGTAA,0.444
8,ATAGTCTG,-0.124
9,GGACGACC,-0.212
10,TGTATCAA,-0.0549
11,GGCAGGAA,-0.24
12,AGTTGCGA,0.0264
13,AACGAATC,0.39
14,CATGTTAA,0.0636
15,AGCGTTTG,0.149
16,CATATATC,0.114
17,AACGTTCA,0.212
18,CCTTAACA,-0.0468
19,CGCGTATA,0.451
20,CTAACGAA,0.287
21,ACATAGTG,-0.128
22,CCCTCGTC,0.122
23,GCCGAGAA,0.068
24,TAATCTCA,-0.058
25,GTGAACGA,0.453

row,Sequence,PBM E-score
1,GAGTTCTA,-0.141
2,CTGTCGTC,0.00126
3,GCGAGCGA,0.226
4,GCGAGTTA,0.116
5,ATATAGCA,-0.0248
6,ATGTCGTG,-0.0693
7,ACGAGTAC,0.419
8,CCCCTTTA,-0.129
9,CAGTCGGA,-0.016
10,TACGACCA,0.45
11,GTACGCGA,0.347
12,AGTGAGAG,-0.279
13,GGTTGACA,-0.0866
14,TGAACTCA,-0.00504
15,AGTTTATC,0.115
16,GAAGAAAC,0.0334
17,CGACACAG,0.122
18,CGTAAACA,0.39
19,CCGCTTAA,0.268
20,GTACGACA,0.468
21,AGTATAGA,0.137
22,ACACGGTC,-0.099
23,GCTGTGAC,0.111
24,ATTCGTCC,0.0624
25,CGATACGA,0.464

row,Sequence,PBM E-score
1,TTCCGGAA,-0.206
2,ACGAAACG,0.403
3,GATGGGAC,-0.0558
4,GCACGAGA,0.0181
5,TACGTAGA,0.18
6,GAGGGGAC,-0.152
7,AAACGATG,0.458
8,ACAGTAGC,-0.0133
9,CTTCGTTC,0.457
10,GAATGCCC,0.0462
11,AGCTCGAT,-0.0109
12,CAGCATAA,-0.0242
13,ACCAGGAC,-0.0418
14,GTGAACTA,0.142
15,CGTATATA,0.458
16,ATTTCGTG,0.0688
17,ATTTCGTA,0.431
18,ACGAACCC,0.301
19,CACGAGGG,0.114
20,GGGTGCAC,-0.128
21,AGCCAAAA,-0.178
22,CTACGGCC,-0.0664
23,CACGTATA,0.433
24,AGTCTCTA,-0.0101
25,ACACGAAT,0.258

row,Sequence,PBM E-score
1,AGTACGCA,-0.0414
2,CGGAACGC,0.243
3,AAAGGGGC,-0.127
4,GCTGAGAC,-0.203
5,AGCCGTAT,0.378
6,GTACGAAC,0.467
7,AAAGTGTT,0.0836
8,AGCAATCC,-0.121
9,GACGCTCC,-0.0386
10,AGAGGCAC,-0.00593
11,TCGTAACA,0.404
12,CAGGTACC,-0.112
13,ACGACGTA,0.413
14,GTCCACAA,-0.215
15,GGAAGTAA,-0.0533
16,CATAAACA,-0.00956
17,ATCGCATA,0.318
18,ACGAGTCT,0.293
19,ACTTCTGA,-0.307
20,ACGTTTTA,0.188
21,CGACCCTC,0.0606
22,GGTTTGCA,0.0633
23,CAGATTGG,-0.303
24,GCCGTAAC,0.225
25,CTTCGCTC,0.208
